# Assay results from PubChem BioAssay (NCATS).
# Unmarked numbers belong to inactive results. Results filed as inconclusive are left out. Activity calls are given as the source filed them. Unless noted, calls come from the whole dose curve; as a rule, active = well fitted curve in either direction with a large enough effect (not every such curve was filed as active); inconclusive = small, poorly fitted or top-dose-only effect, or another doubt; inactive = flat fitted curve, though single readings scatter.
# Assays:
# [1] = NFAT Signaling Pathway (AID 444); details: Jurkat NFAT-bla M1, carbachol, beta-lactamase ratio, 5 h; at 17.2 µM (top of the series) unless noted;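 note: carbachol stimulus at about its EC50 of 1 µM final; % is set by controls: 0 for no effect and ±100 for the full control effect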
# Procedure, shortened: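 Jurkat cells with NFAT-driven β-lactamase reporter and co-expressed M1 receptor, stimulated with carbachol (final 1 uM, ~EC50), compound titration, 5 h at 37 °C. CCF4 loaded 1 h at RT; 460/530 nm ratio gave %activity and AC50.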
# [2] = Stat Signaling Pathway (AID 446); details: ME-180 SIE beta-lactamase reporter, IL-6 stimulated, 5 h; at 17.2 µM (top of the series) unless noted;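 note: ME-180 cervical cancer cells given 40 pM IL-6 alongside compound; SIE-controlled beta-lactamase reporter measured as 460/530 nm FRET emission ratio; % is set by controls: 0 for no effect and ±100 for the full control effect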
# Procedure, shortened: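 FRET read-out (405 nm excitation, 460/530 nm emission) of a beta-lactamase reporter under a STAT-inducible element in ME-180 cervical carcinoma cells. Cells with compound receive 40 pM IL-6 for 5 h. Values are normalised to AC90 stimulation and AC90 JAK-inhibitor controls.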
# [3] = molecular target: Glucocorticoid receptor (Homo sapiens) (UniProt P04150); test: GR-GFP Redistribution (AID 450;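 active = compounds whose dose series gives a full or clear partial fitted curve of increased nuclear translocation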; note: potency is the fitted concentration of half-maximal effect)
# Glucocorticoid receptor (Homo sapiens), sequence (P04150 whole entry, looked up, the tested form may be a part): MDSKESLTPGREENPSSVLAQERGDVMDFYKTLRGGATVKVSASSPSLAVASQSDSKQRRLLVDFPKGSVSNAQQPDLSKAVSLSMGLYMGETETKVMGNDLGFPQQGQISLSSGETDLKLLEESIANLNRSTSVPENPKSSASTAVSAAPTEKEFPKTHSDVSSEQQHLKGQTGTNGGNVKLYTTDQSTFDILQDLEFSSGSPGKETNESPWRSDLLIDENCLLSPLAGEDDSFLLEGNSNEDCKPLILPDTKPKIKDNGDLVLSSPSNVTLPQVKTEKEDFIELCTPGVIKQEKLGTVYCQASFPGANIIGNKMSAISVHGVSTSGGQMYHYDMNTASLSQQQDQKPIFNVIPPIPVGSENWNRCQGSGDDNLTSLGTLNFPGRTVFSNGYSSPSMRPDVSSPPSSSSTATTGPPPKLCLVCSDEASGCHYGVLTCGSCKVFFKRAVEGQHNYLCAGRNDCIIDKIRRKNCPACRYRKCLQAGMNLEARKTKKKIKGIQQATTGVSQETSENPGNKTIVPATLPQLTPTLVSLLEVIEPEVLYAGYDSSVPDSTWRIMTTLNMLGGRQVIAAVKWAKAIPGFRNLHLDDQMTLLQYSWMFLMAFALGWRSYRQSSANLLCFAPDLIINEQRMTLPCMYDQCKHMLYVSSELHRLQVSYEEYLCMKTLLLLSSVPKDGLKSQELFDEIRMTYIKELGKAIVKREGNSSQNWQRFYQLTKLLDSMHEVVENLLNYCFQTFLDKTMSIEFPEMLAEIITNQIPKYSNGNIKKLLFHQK
# [4] = molecular target: Glucocorticoid receptor (Homo sapiens) (UniProt P04150); test: GR-EFC Redistribution (AID 451; calls by dose curve; note: potency is the fitted concentration of half-maximal effect); details: CHO-K1 GR-EFC translocation, beta-gal luminescence, 2 h
# Procedure, shortened: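 CHO-K1 cells expressing nuclear EA and GR-ED fragments of b-gal; compounds titrated up to 46 uM final, 2 h at 37 C. GR nuclear translocation read as complemented b-gal luminescence after 1 h RT detection.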
# [5] = molecular target: Mitogen-activated protein kinase 10 (Mus musculus) (UniProt Q61831); test: JNK3 AlphaScreen Assay (AID 530);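 note: kinase came from lysate of stimulated human HepG2 cells; signal reports phosphorylation of biotinylated GST-cJun 1-79 at Ser73 with 10 µM ATP; % is set by controls: 0 for no effect and ±100 for the full control effect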
# Procedure, shortened: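 HepG2 lysate (IL-1b/TNFa pre-activated) + biotin-GST-cJun 1-79 + anti-pSer73 cJun; cpd titration, 15 min RT; ATP 10 uM start; Tris pH 7.6, MgCl2, DTT, vanadate; beads in EDTA buffer; AlphaScreen.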
# [6] = molecular target: 3',5'-cyclic-AMP phosphodiesterase 4B (Homo sapiens) (UniProt Q07343); test: qHTS Assay for Inhibitors of PDE-IV (AID 607; active = well fitted activation curve with a large enough effect in the main read-out, with a control signal flat, not every such curve was filed as active; note: % of control where 0% means no effect)
# 3',5'-cyclic-AMP phosphodiesterase 4B (Homo sapiens), sequence (Q07343 whole entry, looked up): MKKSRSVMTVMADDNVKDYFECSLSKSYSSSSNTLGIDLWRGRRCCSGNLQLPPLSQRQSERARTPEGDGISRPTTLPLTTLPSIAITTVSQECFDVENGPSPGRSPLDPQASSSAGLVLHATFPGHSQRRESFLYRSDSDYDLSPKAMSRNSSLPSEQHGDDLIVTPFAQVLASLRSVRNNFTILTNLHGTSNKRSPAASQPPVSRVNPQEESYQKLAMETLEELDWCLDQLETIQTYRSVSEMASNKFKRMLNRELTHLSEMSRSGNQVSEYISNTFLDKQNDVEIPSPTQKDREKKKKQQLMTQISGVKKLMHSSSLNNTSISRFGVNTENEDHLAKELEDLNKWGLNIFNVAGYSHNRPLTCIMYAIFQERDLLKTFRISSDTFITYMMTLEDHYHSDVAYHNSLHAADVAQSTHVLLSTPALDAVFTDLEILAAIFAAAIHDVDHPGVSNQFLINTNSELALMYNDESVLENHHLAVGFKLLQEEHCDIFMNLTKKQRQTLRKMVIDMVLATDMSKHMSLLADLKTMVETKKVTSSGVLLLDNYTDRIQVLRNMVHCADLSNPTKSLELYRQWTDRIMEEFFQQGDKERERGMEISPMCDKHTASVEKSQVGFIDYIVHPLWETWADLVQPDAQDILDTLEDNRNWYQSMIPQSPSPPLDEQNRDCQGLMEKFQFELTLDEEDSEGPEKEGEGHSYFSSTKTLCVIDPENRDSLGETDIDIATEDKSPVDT
# Procedure, shortened: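 Cell-based read-out of cAMP via a modified cyclic nucleotide-gated channel and membrane potential dye (535/590 nm) in HEK293 cells expressing PDE4 endogenously. Compounds tested up to 22.9 uM final; 100 uM RO 20-1724 reference.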
# [7] = molecular target: Guanine nucleotide-binding protein G(i) subunit alpha-1 (Homo sapiens) (UniProt P63096); test: qHTS Assay for Inhibitors of RGS12 GoLoco Motif Activity (Green Fluorophore) (AID 879; active = well fitted curve in the direction sought with a large enough effect; an effect the other way counts as inactive or inconclusive;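 note: 0% = labeled peptide with Gαi1 and full inhibition = labeled peptide alone without protein; negative values mean loss of peptide binding seen as reduced polarization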)
# Guanine nucleotide-binding protein G(i) subunit alpha-1 (Homo sapiens), sequence (P63096 whole entry, looked up): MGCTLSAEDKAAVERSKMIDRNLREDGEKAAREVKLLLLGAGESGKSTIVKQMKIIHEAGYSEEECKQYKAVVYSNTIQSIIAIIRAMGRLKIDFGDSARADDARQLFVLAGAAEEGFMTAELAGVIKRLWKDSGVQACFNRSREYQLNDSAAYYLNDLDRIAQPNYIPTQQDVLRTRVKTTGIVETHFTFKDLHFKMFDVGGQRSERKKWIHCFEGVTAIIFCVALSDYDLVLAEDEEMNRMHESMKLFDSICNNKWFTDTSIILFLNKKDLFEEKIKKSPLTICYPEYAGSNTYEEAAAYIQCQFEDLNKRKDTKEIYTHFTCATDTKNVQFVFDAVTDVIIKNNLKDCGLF
# Procedure, shortened: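 A drop in FITC polarization marked displacement of the FITC-tagged RGS12 GoLoco peptide (10 nM) from Gαi1 (50 nM). Compounds were incubated 10 min at room temperature in Tris pH 7.5 buffer containing 150 mM NaCl, 0.1 mM GDP and 0.05% NP40; unlabeled peptide titration served as control.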
# [8] = molecular target: Muscarinic acetylcholine receptor M1 (Rattus norvegicus) (UniProt P08482); test: qHTS Assay for Antagonists of Acetylcholine Muscarinic M1 Receptor: Kinetic Measurement of Intracellular Calcium Response (AID 943; active = well fitted curve in the direction sought with a large enough effect; an effect the other way counts as inactive or inconclusive;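 note: Fluo-4 calcium signal as peak divided by basal fluorescence over 4 min; nearly all actives have a fitted effect of over 75% in size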)
# Muscarinic acetylcholine receptor M1 (Rattus norvegicus), sequence (P08482 whole entry, looked up): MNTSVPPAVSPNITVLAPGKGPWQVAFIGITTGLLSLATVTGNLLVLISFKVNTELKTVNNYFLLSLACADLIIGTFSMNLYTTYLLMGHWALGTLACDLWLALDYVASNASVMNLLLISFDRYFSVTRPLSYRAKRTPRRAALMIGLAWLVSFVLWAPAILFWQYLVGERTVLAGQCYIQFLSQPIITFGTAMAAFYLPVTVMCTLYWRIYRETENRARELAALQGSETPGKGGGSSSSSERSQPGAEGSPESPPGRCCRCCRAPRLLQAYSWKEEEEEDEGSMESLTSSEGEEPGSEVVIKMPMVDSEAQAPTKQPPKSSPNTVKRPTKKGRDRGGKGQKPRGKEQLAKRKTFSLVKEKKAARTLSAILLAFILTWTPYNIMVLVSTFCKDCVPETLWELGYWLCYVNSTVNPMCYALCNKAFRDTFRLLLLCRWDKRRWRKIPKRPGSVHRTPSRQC
# Procedure, shortened: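 Quantitative HTS in CHO-M1 (rat receptor) cells: 10 min compound exposure ahead of 100 nM carbachol, Fluo-4 fluorescence followed 4 min, value expressed as peak-to-basal ratio.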
# [9] = molecular target: Muscarinic acetylcholine receptor M1 (Rattus norvegicus) (UniProt P08482); test: qHTS Assay for Antagonists of Acetylcholine Muscarinic M1 Receptor: Measurement of IP-One Response (AID 944; active = well fitted curve in the direction sought with a large enough effect; an effect the other way counts as inactive or inconclusive; note: nearly all actives have a fitted effect of over 75% in size)
# Procedure, shortened: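 Antagonism was measured as loss of carbachol-driven (EC80) IP1 accumulation in CHO cells carrying rat M1, using a homogeneous IP-One TR-FRET kit read at 620 and 665 nm.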
# [10] = molecular target: Pyruvate kinase (Leishmania mexicana) (UniProt Q27686); test: qHTS Validation Assay for Inhibitors of Leishmania Mexicana Pyruvate Kinase (AID 945; active = well fitted curve in the direction sought with a large enough effect; an effect the other way counts as inactive or inconclusive; note: potency is the fitted concentration of half-maximal effect;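 for activity change, negative = inhibition: 0% = DMSO only neutral control wells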)
# Pyruvate kinase (Leishmania mexicana), sequence (Q27686 2-499 E452W): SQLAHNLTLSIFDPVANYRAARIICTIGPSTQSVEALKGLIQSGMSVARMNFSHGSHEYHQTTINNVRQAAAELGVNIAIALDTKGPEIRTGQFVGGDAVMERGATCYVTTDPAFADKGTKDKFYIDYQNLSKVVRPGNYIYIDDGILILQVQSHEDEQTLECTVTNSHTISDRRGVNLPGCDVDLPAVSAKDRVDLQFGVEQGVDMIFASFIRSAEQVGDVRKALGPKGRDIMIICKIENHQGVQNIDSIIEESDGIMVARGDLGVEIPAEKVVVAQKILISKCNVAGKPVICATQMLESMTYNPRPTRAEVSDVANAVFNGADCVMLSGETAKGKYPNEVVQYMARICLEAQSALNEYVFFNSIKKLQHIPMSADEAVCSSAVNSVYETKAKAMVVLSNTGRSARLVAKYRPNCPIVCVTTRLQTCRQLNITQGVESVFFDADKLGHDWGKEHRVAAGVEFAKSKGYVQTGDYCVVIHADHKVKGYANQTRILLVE
# Procedure, shortened: (§1)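 Purified LmPYK (E451W mutant, 0.2 nM) was incubated 1 h at room temperature with 0.5 mM PEP and 0.1 mM ADP in 50 mM imidazole pH 7.2, 50 mM KCl, 7 mM MgCl2; ATP formed was read by PKLight luminescence, normalized to DMSO wells.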
# [11] = molecular target: Pyruvate kinase PKM (Homo sapiens) (UniProt P14618); test: qHTS Assay for Activators of Human Muscle Pyruvate Kinase (AID 954; active = well fitted curve in the direction sought with a large enough effect, not every such curve was filed as active;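 note: 0% = uninhibited enzyme and -100% = no enzyme or full thiadiazolimine inhibition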)
# Pyruvate kinase PKM (Homo sapiens), sequence (P14618 whole entry, looked up): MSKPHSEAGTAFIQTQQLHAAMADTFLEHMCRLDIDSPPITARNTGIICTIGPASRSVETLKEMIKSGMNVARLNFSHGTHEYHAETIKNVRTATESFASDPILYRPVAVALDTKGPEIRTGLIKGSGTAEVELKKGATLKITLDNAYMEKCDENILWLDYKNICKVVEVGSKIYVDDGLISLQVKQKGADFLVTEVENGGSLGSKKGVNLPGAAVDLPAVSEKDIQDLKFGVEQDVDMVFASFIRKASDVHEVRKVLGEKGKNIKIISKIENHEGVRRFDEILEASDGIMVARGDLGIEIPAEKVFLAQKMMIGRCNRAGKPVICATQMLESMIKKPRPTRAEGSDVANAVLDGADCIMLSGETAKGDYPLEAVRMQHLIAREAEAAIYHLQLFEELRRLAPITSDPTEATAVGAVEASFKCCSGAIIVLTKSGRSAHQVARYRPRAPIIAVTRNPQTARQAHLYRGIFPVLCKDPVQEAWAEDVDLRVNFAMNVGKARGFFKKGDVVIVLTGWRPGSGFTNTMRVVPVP
# Procedure, shortened: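 ATP production by PKM2 detected via luciferase luminescence after 1 h room-temperature reaction (0.1 nM enzyme, PEP at Km 0.5 mM, ADP 0.1 mM, pH 7.2 imidazole buffer). Inhibition scaled to no-enzyme control; activation referenced to 0.3 nM enzyme wells.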
# [12] = molecular target: Pyruvate kinase PKM (Homo sapiens) (UniProt P14618); test: qHTS Assay for Inhibitors of Human Muscle Pyruvate Kinase (AID 958; active = well fitted curve in the direction sought with a large enough effect; an effect the other way counts as inactive or inconclusive)
# Procedure, shortened: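 Purified human PKM2 (0.1 nM) with 0.5 mM PEP (Km) and 0.1 mM ADP in 50 mM imidazole pH 7.2, KCl, MgCl2, 1 h at room temperature; ATP formed read by coupled luciferase luminescence. Normalized to no-enzyme/110 uM thiadiazolimine inhibition; 0.3 nM enzyme column for activation.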
# [13] = molecular target: Pyruvate kinase (Leishmania mexicana) (UniProt Q27686); test: qHTS Validation Assay for Activators of Leishmania Mexicana Pyruvate Kinase (AID 959; active = well fitted curve in the direction sought with a large enough effect; an effect the other way counts as inactive or inconclusive)
# Procedure, shortened: as §1
# [14] = molecular target: Alpha-galactosidase A (Homo sapiens) (UniProt P06280); test: Counterscreen for Glucocerebrosidase Inhibitors: qHTS Assay for Human alpha-Galactosidase at pH 4.5 (AID 992; active = well fitted curve in the direction sought with a large enough effect; an effect the other way counts as inactive or inconclusive; note: 0% is about no effect)
# Alpha-galactosidase A (Homo sapiens), sequence (P06280 whole entry, looked up): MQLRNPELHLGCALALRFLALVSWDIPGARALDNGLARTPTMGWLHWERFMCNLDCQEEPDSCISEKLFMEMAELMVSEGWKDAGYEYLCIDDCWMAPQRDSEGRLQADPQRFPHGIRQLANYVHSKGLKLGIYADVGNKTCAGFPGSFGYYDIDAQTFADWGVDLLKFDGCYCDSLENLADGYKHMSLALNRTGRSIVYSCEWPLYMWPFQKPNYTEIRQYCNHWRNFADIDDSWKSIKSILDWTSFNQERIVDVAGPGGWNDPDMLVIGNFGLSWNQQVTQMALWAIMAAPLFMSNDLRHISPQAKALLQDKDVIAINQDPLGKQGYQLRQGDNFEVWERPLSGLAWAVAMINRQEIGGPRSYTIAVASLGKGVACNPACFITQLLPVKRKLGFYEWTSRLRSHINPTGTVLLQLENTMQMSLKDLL
# Procedure, shortened: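 Fluorogenic 1536-well qHTS at pH 4.5 (citrate, Tween-20): 2 nM enzyme, 80 uM 4-MU-alpha-galactoside, 20 min room temperature, NaOH/glycine stop. Titration 0.7 nM to 77 uM, data normalized to no-enzyme and full-activity controls, Hill-fitted AC50.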
# [15] = molecular target: alpha-glucosidase (Oryza sativa, rice) (UniProt Q653V4); test: Counterscreen for Glucocerebrosidase Inhibitors: qHTS Assay for Rice alpha-Glucosidase at pH 5.0 (AID 997; active = well fitted curve in the direction sought with a large enough effect; an effect the other way counts as inactive or inconclusive;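 note: 0% = full activity with enzyme and -100% = basal without enzyme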)
# Procedure, shortened: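 Endpoint fluorogenic assay at pH 5.0: compounds (0.7 nM to 77 uM) titrated against 4 nM rice enzyme and 400 uM 4-MU-alpha-glucoside for 20 min at room temperature; NaOH/glycine stop, read ex 365/em 440 nm, Hill-fitted AC50.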
# [16] = qHTS Assay for Identification of Small Molecule Antagonists for NFkB Signaling Pathway (AID 895; active = well fitted inhibition curve with a large enough effect in the signal ratio, with a control signal flat, not every such curve was filed as active; the % refers to the signal ratio; note: % is set by controls: 0 for no effect and ±100 for the full control effect)
# Procedure, shortened: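 ME-180 NFkB-bla cells (beta-lactamase under NFkB response element), plated overnight, treated with compound then 10 pM TNF alpha (about EC50) for 5 hrs at 37 C. LiveBLAzer FRET read at 460/530 nm emission, 405 nm excitation.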
# [17] = qHTS Assay for Identification of Small Molecule Antagonists for Thrombopoietin (TPO) Signaling Pathway (AID 918; active = well fitted curve in the direction sought with a large enough effect; an effect the other way counts as inactive or inconclusive; note: potency is the fitted concentration of half-maximal effect; nearly all actives have a fitted effect of over 60% in size); details: TPO-dependent cell signaling reporter, antagonist mode
# Procedure, shortened: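 Antagonist mode at EC50 TPO (26 pM) in IL-3-free medium; murine Ba/F3 cells with human TPO receptor and GPIIb-promoter luciferase, 24 hrs at 37 C before luminescent detection.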
smiles,measurement,setting,value
CC(C)(C)n1cnc2cc(NS(=O)(=O)c3ccc(Br)cc3)ccc21,"activity change, negative = inhibition",[1],-27.1%
same,"activity, negative = inhibition",[2],-28%
same,Potency,[3],> 20.6 µM
O=C(/C=C\c1ccc(O)cc1)c1ccc(O)cc1O,"activity change, negative = inhibition",[1],-30% [at 38 µM]
same,"activity, negative = inhibition",[2],25.4% [at 38 µM]
same,Potency,[3],> 46 µM
same,Potency,[4],> 46 µM
same,Potency,[5],inactive
same,Potency,[6],inactive
same,outcome,[7],inactive
same,Potency,[8],inactive
same,Potency,[9],inactive
same,Potency,[10],12.6 µM (active)
same,outcome,[11],inactive
same,Potency,[12],15.8 µM (active)
same,Potency,[13],inactive
same,outcome,[14],inactive
same,outcome,[15],inactive
CC[C@]1(O)C[C@H]2CN(CCc3c([nH]c4ccccc34)[C@](C(=O)OC)(c3cc4c(cc3OC)N(C)[C@@H]3[C@](O)(C(=O)OC)[C@H](OC(C)=O)[C@]5(CC)C=CCN6CC[C@]43[C@@H]65)C2)C1,"activity change, negative = inhibition",[1],0.463% [at 38 µM]
same,"activity, negative = inhibition",[2],-18.9% [at 38 µM]
same,Potency,[3],> 46 µM
same,Potency,[4],> 46 µM
same,Potency,[5],inactive
same,Potency,[6],inactive
same,outcome,[7],inactive
same,Potency,[10],inactive
same,outcome,[11],inactive
same,outcome,[14],inactive
same,outcome,[15],inactive
Cc1sc(-n2c(C)cc(/C=N/n3cnnc3)c2C)c(C#N)c1C,"activity change, negative = inhibition",[1],-9.91%
same,"activity, negative = inhibition",[2],-17%
same,Potency,[3],> 20.6 µM
Cc1ccc(-n2ncc3c(NCc4ccc5c(c4)OCO5)ncnc32)c(C)c1,"activity change, negative = inhibition",[1],8.44%
same,"activity, negative = inhibition",[2],-19.8%
same,Potency,[3],> 20.6 µM
FC(F)(F)c1cc(CO[C@@H]2CCCN[C@H]2c2ccccc2)cc(C(F)(F)F)c1,"activity change, negative = inhibition",[1],16.5% [at 38 µM]
same,"activity, negative = inhibition",[2],-14.5% [at 38 µM]
same,Potency,[3],> 46 µM
same,Potency,[4],> 46 µM
same,Potency,[5],inactive
same,Potency,[16],inactive
same,Potency,[17],10 µM (active)
same,Potency,[8],inactive
same,Potency,[9],inactive
same,Potency,[10],inactive
same,outcome,[11],inactive
same,outcome,[14],inactive
same,outcome,[15],inactive
CCOC(=O)CSc1nc(N)c2c3c(sc2n1)CCCC3,"activity change, negative = inhibition",[1],-14.4%
same,"activity, negative = inhibition",[2],-14.2%
same,Potency,[3],> 20.6 µM
COc1ccccc1-c1nnc2sc(C3CCCCC3)nn12,"activity change, negative = inhibition",[1],-6.47%
same,"activity, negative = inhibition",[2],8.63%
same,Potency,[3],> 20.6 µM
CCCn1c(SCC(N)=O)nc2c(c1=O)C1(CCCC1)Cc1ccccc1-2,"activity change, negative = inhibition",[1],-22.4%
same,"activity, negative = inhibition",[2],-8.32%
same,Potency,[3],> 20.6 µM
[N-]=[N+]=CC(=O)c1ccnc(C(=O)C=[N+]=[N-])c1,"activity change, negative = inhibition",[1],-17.4%
same,"activity, negative = inhibition",[2],-1.87%
same,Potency,[3],> 20.6 µM
CN(C)C/C(Cl)=C(\Cl)c1ccccc1,"activity change, negative = inhibition",[1],-119% (active)
same,"activity, negative = inhibition",[2],-22.6%
same,Potency,[3],> 20.6 µM
C=C(C)CC1N(c2cccc(OC)c2)C(=O)[C@@H]2C(C(=O)O)[C@H]3C=C[C@@]12O3 (stereo partly drawn),"activity change, negative = inhibition",[1],5.5%
same,"activity, negative = inhibition",[2],3.15%
same,Potency,[3],> 20.6 µM
CCSC1=C(C#N)C(c2cccs2)C(C(=O)OC)=C(C)N1 (stereo not drawn),"activity change, negative = inhibition",[1],2.23%
same,"activity, negative = inhibition",[2],-15.6%
same,Potency,[3],> 20.6 µM
CNC(=O)c1cc2c(ccc3ccccc32)oc1=N,"activity change, negative = inhibition",[1],-5.77%
same,"activity, negative = inhibition",[2],13.1%
same,Potency,[3],> 20.6 µM
CCC1(C)Cc2ccccc2-c2nc(NCCO)n(-c3ccccc3)c(=O)c21 (stereo not drawn),"activity change, negative = inhibition",[1],6.29%
same,"activity, negative = inhibition",[2],-2.14%
same,Potency,[3],> 20.6 µM
COc1cc(C2C(C#N)=C(N)Oc3cc(C)n(CCc4ccccc4)c(=O)c32)cc2c1OCO2 (stereo not drawn),"activity change, negative = inhibition",[1],-4.95%
same,"activity, negative = inhibition",[2],-6.08%
same,Potency,[3],> 20.6 µM
CC(C)Cc1nc(N2CCN(C(=O)C(C)C)CC2)c(C#N)c2c1CCC2,"activity change, negative = inhibition",[1],-19.4%
same,"activity, negative = inhibition",[2],7.39%
same,Potency,[3],> 20.6 µM
CC1(C)CC(=O)C(C=NCC(O)c2ccccc2)=C(O)C1 (stereo not drawn),"activity change, negative = inhibition",[1],-0.832%
same,"activity, negative = inhibition",[2],8.79%
same,Potency,[3],> 20.6 µM
COC(=O)[C@@H](NC(=O)c1cc(-c2ccccc2)nc2ccccc12)c1ccccc1,"activity change, negative = inhibition",[1],-7.43% [at 38 µM]
same,"activity, negative = inhibition",[2],1.95% [at 38 µM]
same,Potency,[3],> 46 µM
same,Potency,[4],> 46 µM
same,Potency,[5],inactive
COc1cccc(-c2nnc3sc(-c4ccc(C)cc4)nn23)c1,"activity change, negative = inhibition",[1],-10.2%
same,"activity, negative = inhibition",[2],1.68%
same,Potency,[3],> 20.6 µM
COc1cccc(N2CCN(c3ncnc4c3[nH]c3ccccc34)CC2C)c1 (stereo not drawn),"activity change, negative = inhibition",[1],-139% (active)
same,"activity, negative = inhibition",[2],-104% (active)
same,Potency,[3],> 20.6 µM
CCCc1[nH]nc2c1C(c1cccc(OC)c1)C(C#N)=C(N)O2 (stereo not drawn),"activity change, negative = inhibition",[1],1.34%
same,"activity, negative = inhibition",[2],-24.8%
same,Potency,[3],> 20.6 µM
